Sampled rows, rich in hits. Any-hit rate of the full collection: about 12%.
VP16 counter: counter-screen for ROR gamma inhibitors: Gal4-VP16 reporter; Drosophila S2 Gal4-VP16 UAS-luciferase, luminescence, 20 h; Potency, µM (top dose mostly 53.6 µM), actives largely listed as inhibitors; actives 3.5% (n = 310,000); AID 2546;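 also: Gal4-VP16 expression switched on by copper sulfate through the metallothionein promoter; nearly all actives have a fitted effect of over 50% in size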
ALDH1A1 inh: ALDH1A1 (human) enzyme inhibition | P00352 | Purified ALDH1A1, NADH fluorescence, propionaldehyde substrate | Potency, µM (top dose mostly 75.3 µM), most hits filed as inhibitors | actives 7.3% (n = 220,000) | AID 1030; active = well fitted inhibition curve with a large enough effect, not every such curve was filed as active; inconclusive = small, poorly fitted or top-dose-only effect, or another doubt; inactive = no such curve, though single readings can be large or run the other way
Sfp PPTase inh: inhibitors of Bacillus subtilis Sfp phosphopantetheinyl transferase; Q9F4F7; Biochemical Sfp PPTase activity, qHTS; Potency, µM, hits mostly inhibitors; AID 1490; actives 3.5% (n = 310,000);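 also: the enzyme is Sfp with the accession as filed and its product quenches rhodamine fluorescence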
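After 15 min at room temperature with compound, 15 nM Sfp received 5 uM rhodamine-CoA plus 12.5 uM BHQ-2-ybbR (50 mM Hepes pH 7.6, 10 mM MgCl2). Rate came from the fluorescence difference over 30 min, ex 525/em 598 nm.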
PLK1 PBD block: blocks phosphopeptide binding to human PLK1 polo-box domain | P53350 | Plk1 PBD binding of FITC phosphopeptide, fluorescence polarization | Potency, µM, actives largely listed as inhibitors | actives 2.8% (n = 360,000); also: series mostly up to about 57 µM; nearly all actives have a fitted effect of over 65% in size
RORgamma inh: ROR gamma (mouse) transcription inhibition. Drosophila S2 Gal4-RORgamma UAS-luciferase reporter, 20 h. Potency, µM (highest dose often 53.6 µM), usual class: inhibitors. P51450. actives 5.4% (n = 310,000). AID 2551; also: nearly all actives have a fitted effect of over 60% in size
Target sequence (P51450 whole entry, looked up, the tested form may be a part): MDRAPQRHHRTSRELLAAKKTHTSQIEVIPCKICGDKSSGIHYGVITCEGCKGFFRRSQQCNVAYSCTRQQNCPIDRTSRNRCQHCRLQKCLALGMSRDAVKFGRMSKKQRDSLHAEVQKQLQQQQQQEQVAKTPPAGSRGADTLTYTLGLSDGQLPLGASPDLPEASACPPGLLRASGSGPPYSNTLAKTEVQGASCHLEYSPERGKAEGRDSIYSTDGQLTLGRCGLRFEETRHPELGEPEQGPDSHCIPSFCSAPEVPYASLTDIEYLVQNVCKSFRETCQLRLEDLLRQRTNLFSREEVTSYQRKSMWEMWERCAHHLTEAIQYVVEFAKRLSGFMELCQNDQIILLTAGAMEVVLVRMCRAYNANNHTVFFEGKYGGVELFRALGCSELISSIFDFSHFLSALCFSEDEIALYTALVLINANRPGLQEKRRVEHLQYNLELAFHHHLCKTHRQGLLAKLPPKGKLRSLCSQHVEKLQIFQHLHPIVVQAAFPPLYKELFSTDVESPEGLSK
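Stable Schneider cell line, Gal4 DNA-binding domain fused to ROR gamma, UAS-luciferase. Cmpd 1 hr RT → CuSO4 700 uM final → 20 hr RT → luciferase reagent 10 min → luminescence.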
Hits are given with their value; [ ] = another dose, or the depositor's remark. Unless noted, calls follow the shape of the dose curve; as a rule, active = well fitted curve in the direction sought with a large enough effect; inconclusive = small, poorly fitted or top-dose-only effect, or another doubt; inactive = no such curve, though single readings can be large; an effect the other way counts as inactive or inconclusive.

Results for CCCCCN1CC(=O)N2Cc3[nH]c4ccccc4c3C[C@H]2C1=O ?
VP16 counter: inactive; Sfp PPTase inh: inactive; PLK1 PBD block: inactive; RORgamma inh: inactive

Results for COc1cc(C(=O)OC2CC[C@]3(C)C4CCC5[C@]6(O)CC(O)[C@]7(O)C(CN8CC(C)CCC8[C@]7(C)O)[C@]6(O)C[C@@]53O[C@]24O)cc(OC)c1OC (stereo partly drawn) ?
VP16 counter: inactive; ALDH1A1 inh: inactive; Sfp PPTase inh: inactive; RORgamma inh: inactive

Results for O=C(NC1CCCCC1)C1c2ccccc2OCC(=O)N1CCc1c[nH]c2ccccc12 (stereo not drawn) ?
PLK1 PBD block: inactive

What do the screens show for `CCOc1ccc(C(C)=O)cc1N1C(=O)C2C3C=CC(C3=C(C)C)C2C1=O` (stereo not drawn)?
VP16 counter: inactive; ALDH1A1 inh: inactive; Sfp PPTase inh: 44.7µM; PLK1 PBD block: inactive; RORgamma inh: inactive

What do the screens show for `COCCOC(=O)C1=C(C)N(c2ccccc2)C(=S)NC1c1ccccc1C(F)(F)F` (stereo not drawn)?
VP16 counter: inconclusive; ALDH1A1 inh: inactive; Sfp PPTase inh: inactive; PLK1 PBD block: inactive; RORgamma inh: 18µM

What do the screens show for `Cn1c(=O)n(Cc2ccccc2Cl)c2ccccc21`?
VP16 counter: inactive; ALDH1A1 inh: inconclusive; Sfp PPTase inh: inconclusive; PLK1 PBD block: 17µM; RORgamma inh: inactive

What do the screens show for `O=C(NC(=S)Nc1ccc(S(=O)(=O)Nc2nccs2)cc1)c1ccccc1`?
VP16 counter: inactive; ALDH1A1 inh: 31.6µM; Sfp PPTase inh: inactive; PLK1 PBD block: inactive; RORgamma inh: inactive

What do the screens show for `CC(C(=O)O)N1CCCCC1` (stereo not drawn)?
VP16 counter: inactive; Sfp PPTase inh: inactive; PLK1 PBD block: inactive; RORgamma inh: inactive

Results for Cc1sc2nc(C3CC3)nc(NCCNS(C)(=O)=O)c2c1C ?
VP16 counter: inactive; ALDH1A1 inh: 31.6µM; Sfp PPTase inh: inactive; PLK1 PBD block: inactive; RORgamma inh: inactive[10 µM]

What do the screens show for `CCOC(=O)c1ccc(NC(=O)c2nc[nH]c2C(=O)N[C@@H](Cc2ccccc2)C(=O)OC(C)(C)C)cc1`?
VP16 counter: 7.1µM; Sfp PPTase inh: inactive; PLK1 PBD block: inactive; RORgamma inh: 2.8µM

How did COc1cc2c(cc1OC)CN(C(=O)c1ccco1)CC2 do in these assays?
VP16 counter: inactive; ALDH1A1 inh: 14µM; Sfp PPTase inh: inactive; PLK1 PBD block: inactive; RORgamma inh: inactive

How did NCS(=O)(=O)O do in these assays?
ALDH1A1 inh: inactive[13.5 µM]

Results for COc1cccc(NC(=O)c2cnc(NS(=O)(=O)c3ccccc3)nc2)c1 ?
PLK1 PBD block: inactive

Results for CCn1ncc([C@@H]2C[C@H]3CN(Cc4cccc(Cl)c4)C(=O)[C@]34CCCN24)c1C ?
VP16 counter: inactive; ALDH1A1 inh: inactive; Sfp PPTase inh: inactive; PLK1 PBD block: inactive; RORgamma inh: inactive

Results for O=C(NCc1ccco1)C(=O)NCC1OCCCN1S(=O)(=O)c1ccccc1 (stereo not drawn) ?
VP16 counter: inactive; ALDH1A1 inh: 14µM; Sfp PPTase inh: inactive; PLK1 PBD block: inactive; RORgamma inh: inactive

Results for CCC(=O)NC(=S)Nc1ccc(NC(=O)CC)cc1 ?
VP16 counter: inactive; ALDH1A1 inh: inactive; Sfp PPTase inh: inactive; PLK1 PBD block: inactive; RORgamma inh: inactive

What do the screens show for `CC(NC(=O)c1ccc(NC(=O)CC2SC(N3CCCC3)=NC2=O)cc1)c1ccc(F)cc1` (stereo not drawn)?
PLK1 PBD block: inactive

How did O=c1cc(-c2ccccc2Cl)oc2c(NS(=O)(=O)c3cc(Cl)cc(Cl)c3O)ccc(O)c12 do in these assays?
VP16 counter: 5µM; ALDH1A1 inh: 10µM; Sfp PPTase inh: inactive; PLK1 PBD block: 15µM; RORgamma inh: inconclusive

What do the screens show for `COc1ccc(OCC2c3cc(OC)c(OC)cc3CCN2C(=O)C(C)C)cc1` (stereo not drawn)?
VP16 counter: inactive; ALDH1A1 inh: inactive; Sfp PPTase inh: inactive; PLK1 PBD block: 27µM; RORgamma inh: inactive

How did COc1ccc(C2=Nc3ccccc3NC(=O)C2N(CCc2ccccc2)C(=O)c2cccs2)cc1 (stereo not drawn) do in these assays?
PLK1 PBD block: inactive

Results for CS(=O)(=O)Nc1cccc(-c2nccc(NCc3ccccc3)n2)c1 ?
VP16 counter: inactive; ALDH1A1 inh: inactive; Sfp PPTase inh: inactive; RORgamma inh: inactive

How did Cc1ccoc1C(=O)Nc1ccc2ccccc2c1 do in these assays?
VP16 counter: inconclusive; Sfp PPTase inh: inactive; PLK1 PBD block: inactive; RORgamma inh: inconclusive

How did COc1ccc(-c2nc3c(Br)c(N)c(Br)cc3o2)cc1 do in these assays?
VP16 counter: inactive; ALDH1A1 inh: 14µM; Sfp PPTase inh: 22µM; PLK1 PBD block: inactive; RORgamma inh: inactive

How did CCC(=O)NC(=S)Nc1ccccc1F do in these assays?
VP16 counter: inconclusive; ALDH1A1 inh: inactive; Sfp PPTase inh: inactive; PLK1 PBD block: inactive; RORgamma inh: 12.6µM

How did Cc1cc(N2C(=O)C(O)=C(C(=O)c3cc4ccccc4o3)C2c2cccc(Br)c2)no1 (stereo not drawn) do in these assays?
VP16 counter: inconclusive; Sfp PPTase inh: inactive; PLK1 PBD block: 26.7µM; RORgamma inh: inconclusive

How did CCC[C@H]1CN(Cc2ccccc2)C(=O)[C@@H]1CC(=O)NC do in these assays?
PLK1 PBD block: inactive

Results for COc1cc2[nH]c(=S)nc(Nc3ccc(NC(C)=O)cc3)c2cc1OC ?
VP16 counter: inactive; ALDH1A1 inh: inactive; Sfp PPTase inh: inactive; PLK1 PBD block: 30µM; RORgamma inh: inactive

Results for COc1ccc(CN(C(=O)c2nsc(Cl)c2Cl)C(C(=O)NC2CCCCC2)c2ccc(OC)cc2)cc1 (stereo not drawn) ?
VP16 counter: inactive; ALDH1A1 inh: 7.1µM; Sfp PPTase inh: inactive; PLK1 PBD block: inactive; RORgamma inh: inactive

Results for COC(=O)c1ccc(OCC(=O)c2ccc(O)cc2O)cc1 ?
VP16 counter: 0.89µM; ALDH1A1 inh: inactive; Sfp PPTase inh: inactive; PLK1 PBD block: inactive; RORgamma inh: 0.079µM

What do the screens show for `COc1cc(OC)c(OC)cc1CNCCNC(=O)c1ccco1`?
VP16 counter: inactive; Sfp PPTase inh: inactive; PLK1 PBD block: inactive; RORgamma inh: inactive

Results for O=C(N/N=C/c1cccs1)c1cccc(NC(=O)c2ccccc2Cl)c1 ?
VP16 counter: 14µM; ALDH1A1 inh: 16µM; Sfp PPTase inh: inactive; PLK1 PBD block: inactive; RORgamma inh: inconclusive

Results for COc1ccc(/C=N/Nc2ccc(C(=O)O)cc2)cc1OC ?
VP16 counter: 0.45µM; Sfp PPTase inh: inactive; PLK1 PBD block: inactive; RORgamma inh: 1.6µM

What do the screens show for `Cc1ccc([N+](=O)[O-])cc1NCC(=O)NN`?
VP16 counter: inactive; ALDH1A1 inh: inactive; Sfp PPTase inh: inactive; PLK1 PBD block: inactive; RORgamma inh: inactive

Results for COC(=O)c1ccccc1NC(=S)NC(=O)COc1ccc(C)cc1 ?
PLK1 PBD block: inactive

How did CC(OC(=O)Cc1coc2ccc3ccccc3c12)C(=O)NC(N)=O (stereo not drawn) do in these assays?
VP16 counter: inactive; Sfp PPTase inh: inactive; PLK1 PBD block: inactive; RORgamma inh: inactive

Results for O=C(Cc1ccccc1)N/N=C/c1cccs1 ?
VP16 counter: inactive; ALDH1A1 inh: inactive; Sfp PPTase inh: inactive; PLK1 PBD block: inactive; RORgamma inh: inactive
